Rows were chosen to be rich in hits. Some 3.5% of all compounds tested hit in one or more screens of this group.
FBW7 activator: human FBW7 E3 ligase activation, primary screen; normalized activity (activation), % at 26.1 µM; 650,000 tested, 0.13% active; Q969H0; AlphaScreen FBW7–phospho-cyclin E peptide binding, activator screen; in the data active = normalized activity above about 1.9%;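 also: purified mutant Fbw7 with reduced substrate affinity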
GPR151 ag: activates the human receptor GPR151. Q8TDV0. PathHunter beta-arrestin GPR151 cells, luminescence. activation, % at 11.2 µM. 650,000 tested, 1% active. AID 1508602; in the data active = activation above about 4.9%;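 also: 0% = median of compound wells and 100% = cells with positive control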
Target sequence (Q8TDV0 whole entry, looked up): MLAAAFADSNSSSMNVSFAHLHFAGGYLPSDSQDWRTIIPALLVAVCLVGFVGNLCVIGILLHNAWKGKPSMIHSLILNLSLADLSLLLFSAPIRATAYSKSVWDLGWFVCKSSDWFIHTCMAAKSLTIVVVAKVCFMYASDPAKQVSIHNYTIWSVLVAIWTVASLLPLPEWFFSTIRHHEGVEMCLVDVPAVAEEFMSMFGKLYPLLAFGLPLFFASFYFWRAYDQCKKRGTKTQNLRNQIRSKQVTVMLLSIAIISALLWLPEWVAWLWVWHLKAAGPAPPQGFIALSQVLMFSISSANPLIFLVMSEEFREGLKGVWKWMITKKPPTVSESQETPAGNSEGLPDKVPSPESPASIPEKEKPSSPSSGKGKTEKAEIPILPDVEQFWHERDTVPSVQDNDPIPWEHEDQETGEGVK
TEAD-YAP block: TEAD-YAP interaction inhibition; inhibition, % at 9.12 µM; HEK-TIYL cells, TEAD-Gal4/YAP UAS-luciferase luminescence; 640,000 tested, 1.4% active; in the data active = inhibition above about 32%;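 also: 0% = median of test compound wells and 100% = reference inhibitor wells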
MITF primary: human MITF inhibition, primary screen | O75030 | AlphaScreen MITF homodimerization, bead proximity signal | inhibition, % at 2.6 µM | 650,000 tested, 0.91% active | AID 1259374; in the data active = inhibition above about 50%;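 also: 0% = vehicle wells with protein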
GPR151 conf act: human GPR151 activation, confirmation screen; 6,700 tested, under 10 active; GPR151 PathHunter beta-arrestin cells, luminescence, 90 min; % of EA-reagent control over plate median; shares compounds with GPR151 ag; activation, % at 11.2 µM;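 active = mean percent activation across replicates above the confirmation screen cutoff of 4.91%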
GPR119 counter: activates human GPR119 in a GPR151 counter-screen; shares compounds with GPR151 ag; 6,700 tested, 0.3% active; GPR119 PathHunter beta-arrestin cells, luminescence, 90 min; 0 = compound-well median, 100 = enzyme-acceptor control; activation, % at 11.2 µM;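 active = mean percent activation in the counterscreen above 29.09%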;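 also: counterscreen on off-target GPR119 to flag nonselective hits from the GPR151 activator screen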
Starred values were filed as active, the others as inactive; · = no result given.

SMILES | FBW7 activator | GPR151 ag | TEAD-YAP block | MITF primary | GPR151 conf act | GPR119 counter
CC(=O)Nc1cc(-c2ccc(C(C)(C)C)cc2)nn1-c1ccccc1 | 0 | 1 | -20 | -6 | · | ·
O=C(Nc1ccc(Cl)c(Cl)c1)c1ccc(F)c(S(=O)(=O)NC2CCCC2)c1 | 0 | -1 | 10 | 14 | · | ·
COc1ccc(-c2cc(C(F)(F)F)n3nc(C(=O)NCc4cccs4)cc3n2)cc1OC | 0 | 7.2* | -1 | 0 | 0 | 12
CCOC(=O)C1CCCN(C(=O)CCc2c(C)nc3c(-c4ccccc4)c(C)nn3c2C)C1 (centres undefined) | 1 | -1 | 2 | 24 | · | ·
O=C(NC(c1ccccn1)c1cccs1)C1CCN(C(=O)N2CCCC2)CC1 (centres undefined) | 0 | 0 | 4 | 6 | · | ·
Clc1cccc(N2CCN(Cc3ccco3)CC2)c1 | 0 | -1 | -13 | 22 | · | ·
CC(C)n1c(Nc2ccc3ncccc3c2)nc2c(NCCc3ccc(O)cc3)ncnc21 | 0 | 5.1* | -1 | 0 | 0 | -5
COc1ccc(CC2(CO)CCN(C(=O)NCc3ccccc3)CC2)cc1 | 0 | 3 | 8 | 4 | · | ·
CCOC(=O)N1CCN(C(=O)Cn2nnnc2CN(C)C(C)C)CC1 | 0 | 5.2* | 6 | -6 | -1 | -5
CCC(C(=O)Nc1ccc(S(=O)(=O)N2CCC(C)CC2)cc1)c1ccccc1 (centres undefined) | 0 | 5.0* | -2 | -17 | 1 | 4
CCc1ccccc1N(CC(=O)N1CCCCC1)S(=O)(=O)c1ccccc1 | 0 | 1 | 2 | 1 | · | ·
COC(=O)c1sc2cc([N+](=O)[O-])cc(Sc3ccccc3)c2c1-n1cccc1 | 0 | 5.7* | -14 | -11 | 0 | -8
Cc1ccc(NS(=O)(=O)c2cc(-c3n[nH]c(=O)c4ccccc34)ccc2C)c(C)c1 | 0 | 1 | 12 | 7 | · | ·
Cc1ccc(NC(=O)COc2ccccc2C)c(Br)c1 | 0 | 0 | -27 | 1 | · | ·
Cc1ccc(S(=O)(=O)NCC(=O)NN=C2CCC(C)CC2)cc1 (centres undefined) | 0 | 6.5* | -1 | -12 | -1 | -15
Cc1nnc(NC(=O)CN2CCC(O)(c3ccc(F)cc3)CC2)s1 | 0 | 6.8* | 2 | -2 | 0 | 6
CC(C)(C)C(=O)COc1ccc2c(C(F)(F)F)cc(=O)oc2c1 | 0 | 0 | 6 | 6 | · | ·
Cc1ccc(OCC(=O)Nc2ccc(Br)cn2)c(C)c1 | 0 | 8.3* | -19 | 0 | -1 | -10
COc1cccc(N2CC(C(=O)N3CCN(CCn4nc(C)cc4C)CC3)CC2=O)c1 (centres undefined) | 0 | 8.1* | 5 | 9 | 2 | 0
COC(=O)c1cc(CNC(=O)C(C)(C)C)cc(NS(=O)(=O)Cc2ccccc2)c1 | 0 | 0 | 8 | 2 | · | ·
COc1ccc(C2/C(=C(/O)c3ccc(C)cc3)C(=O)C(=O)N2CCCC(=O)O)c(OC)c1 (centres undefined) | 0 | 7.8* | 8 | -9 | 1 | 10
Cc1cc(NC(=O)C(C)N(c2ccc(Cl)cc2)S(C)(=O)=O)ccc1Br (centres undefined) | 0 | 6.4* | -1 | 10 | 0 | 6
O=C(Cc1ccc2c(c1)OCO2)Nc1cc(Nc2ccccc2-c2nn[nH]n2)c(Cl)cn1 | 1 | 0 | 1 | 15 | · | ·
COc1ccc(CCNC(=O)c2sc3nc(C)nc(N4CCC(C)CC4)c3c2C)cc1OC | 0 | 1 | -14 | 5 | · | ·
O=C(c1cccs1)N1CCN(c2ccc([N+](=O)[O-])c(N3CCOCC3)c2)CC1 | 0 | 2 | 19 | 8 | · | ·
SMILES | FBW7 activator | GPR151 ag | TEAD-YAP block | MITF primary | GPR151 conf act | GPR119 counter
COc1ccc(NC2CC(=O)N(c3ccc(Cl)c(C(F)(F)F)c3)C2=O)cc1 (centres undefined) | 0 | 6.0* | 15 | 3 | 0 | -8
O=C(Nc1nnc(-c2cccc([N+](=O)[O-])c2)s1)c1cccs1 | 0 | 8.6* | 5 | -3 | 0 | -3
O=C1OC(c2ccc(Cl)cc2)=N/C1=C/c1ccccc1OC(=O)c1ccc(Br)cc1 | 0 | 1 | -3 | -15 | · | ·
COc1cc2nc(Oc3ccccc3)nc(Nc3ccc(NC(C)=O)cc3)c2cc1OC | 0 | 7.4* | 23 | 14 | 0 | 0
O=C(Nc1ccc(F)cc1F)C1CCCN(c2ncnc3c2nc2n3CCCCC2)C1 (centres undefined) | 0 | 2 | 6 | 0 | · | ·
Cc1ccsc1CN1CCC2(CC1)CC2C(=O)N(C)Cc1cscn1 (centres undefined) | 0 | 5.2* | 1 | -1 | 0 | -1
Oc1ccccc1CNc1ccc(F)cc1 | 0 | 1 | -6 | -1 | · | ·
COC(=O)Nc1ccc(SCC(=O)c2ccccc2)cc1 | 0 | 2 | -2 | 3 | · | ·
Fc1ccccc1CSc1nnc(-c2cnccn2)n1Cc1ccco1 | 0 | 9.9* | -34 | 3 | 0 | 20
Cc1cccc(N2C(=O)NC(=O)/C(=C\c3ccc(N(C)C)c([N+](=O)[O-])c3)C2=O)c1 | 0 | 5.6* | -11 | 0 | -1 | -5
CC1(C)c2ssc(=S)c2-c2ccccc2N1C(=O)C1CC1 | 0 | 0 | -5 | 6 | · | ·
Cc1ccc(C)c(C(=O)N2CCN(C)CC2)c1 | 0 | 0 | -1 | 1 | · | ·
O=C(Nc1ccc2nn(-c3ccccc3)nc2c1)c1ccc(-c2cccc([N+](=O)[O-])c2)o1 | 0 | 5.1* | 1 | -1 | 0 | 12
O=C(NCc1cccc(C(F)(F)F)c1)c1cnc(NC2CCC(O)CC2)s1 (centres undefined) | 0 | 5.1* | 4 | 3 | -1 | 2
CCN(CC)S(=O)(=O)c1cccc(C(=O)NN)c1 | 0 | 5.5* | -11 | -3 | 0 | -9
CCCCCCCCCCCCCc1ccco1 | 0 | 7.1* | 6 | -9 | 0 | 3
COc1ccc(-c2nnc(SCC(=O)Nc3ccc(F)c(Cl)c3)o2)cc1 | 0 | 5.0* | -46 | -4 | 0 | -8
COc1cccc(/C=C2\C(=O)NC(=S)N(c3ccc(C)cc3)C2=O)c1O | 0 | 0 | 2 | 12 | · | ·
COc1ccc(-n2nc3cc(C)c(NC(=O)c4cccs4)cc3n2)cc1 | 0 | 5.1* | -52 | -8 | 0 | 10
Cc1oc(-c2ccccc2Cl)nc1CSCC(=O)NC(C)(C)C | 0 | 5.2* | -23 | 5 | 1 | -1
CCCc1ccc(OCC(=O)Nc2sc3c(c2C(=O)OCC)CCCC3)cc1 | 0 | 0 | 5 | 1 | · | ·
COc1ccc(Nc2cc(C)nc3ccc(OC)cc23)cc1 | 0 | -1 | 10 | -1 | · | ·
CCOC(=O)CSc1nnc2c3c(C)c(C)sc3ncn12 | 0 | 5.8* | -5 | 0 | 0 | 2
CC12C=CC(C3OCCO3)(O1)C1C(=O)N(c3ccc(Cl)cc3)C(=O)C12 (centres undefined) | 0 | 6.4* | 12 | 5 | 0 | -1
